Experimental data as given in PubChem BioAssay AID652208 (Broad Institute, 2013).
Potency and affinity values are given separately. Active and inactive are the calls of the source.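 The calls were made as follows: active = Loss of cell signal with fitted half-effect dose at or below twice the top valid tested dose; inconclusive = Poor fit, or flat fit from -70 to -30 percent; inactive = Half-effect above limit, rising signal, or flat within 30 percent.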

Assay: HEK293T cell cytotoxicity, dose response, cytotoxicity control for HIV Vif inhibitor project, cherry-picks (AID 652208)
Details: HEK293T viability, CellTiter-Glo luminescence, 24 h; series mostly up to 26 µM

Structure (SMILES)	outcome
CCOc1ccc2c(C)c(C(=O)O)oc2c1OCC	inactive
CCN(CC)C(=O)c1sc2nc(-c3cccs3)cc(-c3cccs3)c2c1N	inactive
S=C(NC1CC1)N1CCc2ccccc2C1	inactive
N#CC(C(=O)NCCc1ccccc1)c1nc2ccccc2nc1N1CCOCC1 (stereo not drawn)	inactive
Cc1nnc2ccc(-c3ccc(NS(=O)(=O)c4ccc(F)cc4F)cc3)nn12	inactive
O=C(O)c1ccc(S(=O)(=O)c2ccc3c(c2)C(=O)N(c2ccc(Br)cc2)C3=O)cc1	inactive
COc1ccc(C(=O)Nc2cc(OC)c(NC(=O)Nc3ccccc3)cc2OC)cc1	inactive
COc1ccc(/C=c2\s/c(=C/C(=O)c3ccc(C)cc3)[nH]c2=O)c(OC)c1	inactive
O=c1[nH]c(=O)n(Cc2ccco2)c2c1C(C(F)(F)F)(C(F)(F)F)N=C(c1ccco1)N2	inactive
CCCCCCn1c(N(CC)CC)nc2c1c(=O)[nH]c(=O)n2C	inactive
NCCCC[C@H](N[C@@H](CCc1ccccc1)C(=O)O)C(=O)N1CCC[C@H]1C(=O)O	inactive
CC(NC(=O)CSc1nc2c(c(C(F)(F)F)n1)CCc1ccccc1-2)c1ccccc1 (stereo not drawn)	inactive
COc1ccccc1C(C)NC(=O)Cc1ccsc1 (stereo not drawn)	inactive
O=C(Nc1cnccn1)Nc1ccccc1Cl	inactive
CCc1cccc2cc3c(N)c(C(=O)Nc4ccc(S(=O)(=O)N5CCCC5)cc4)sc3nc12	inactive
O=C(O)CCCCn1c(SCc2ccccc2Cl)nc2ccsc2c1=O	inactive
CCN(CC)C1Oc2cc3c(cc2C(c2cc(OC)c(OC)c(OC)c2)C1C)OCO3 (stereo not drawn)	inactive
CCOc1ccc(S(=O)(=O)NCc2ccccn2)cc1NC(=O)c1ccccc1	inactive
CN(Cc1ccccc1)C(=O)CCC1CCN(C(=O)c2ccco2)CC1	inactive

Structure (SMILES)	outcome
S=C(Nc1ccccc1)N1CCn2c(nc3ccccc32)C1	inactive
CCOC(=O)C1CCCN1C(=O)C1(NC(C)=O)CCCC1 (stereo not drawn)	inactive
O=C(NC1CCCc2ccccc21)c1ccccc1Br (stereo not drawn)	inactive
Cc1nc(-c2ccc(O)c(O)c2)cs1	inactive
CC(C(=O)O)c1ccc(N2Cc3ccccc3C2=O)cc1 (stereo not drawn)	inactive
CCn1c(SCc2ccc(C(=O)Nc3nccs3)cc2)nnc1-c1ccc(N)cc1	inactive
COCc1cc(C)nc(SCC(=O)Nc2cccc3cccnc23)c1C#N	inactive
CC(C)c1ccc(NC(=O)N2CCCC2C(=O)Nc2ccc(-n3cnnn3)cc2)cc1 (stereo not drawn)	inactive
O=C(CCCn1c(=S)[nH]c2ccccc2c1=O)N1CCN(c2cccc(Cl)c2)CC1	inactive
CCN(CC)C(=O)c1ccc(C(=O)c2c(C)cc(C)cc2C)cc1	inactive
COc1ccc(S(=O)(=O)Nc2cc3c(C(C)=O)c(C)oc3c3ccccc23)cc1	inactive
Cc1nnc(NC(=O)CSc2nnc(NC(=O)C(C)(C)C)s2)s1	inactive
CC(C)(C)NC(=O)CN(Cc1ccc(F)cc1)C(=O)Cn1nnc(-c2ccc(F)cc2)n1	inactive
CCCCn1c(-c2ccncc2)nc2c1c(=O)[nH]c(=O)n2CC(C)C	inactive
CCOC(=O)C1(Cc2ccccc2)CCN(Cc2csc(C(C)=O)c2)CC1	inactive
N#Cc1c2ccc(OCC(N)=O)cc2n2ccccc12	inactive
Cc1ccc(CNCCCSc2ncccn2)cc1	inactive
Cc1cccc(N2CCN(C(=O)c3cc4ccccc4oc3=O)CC2)c1C	inactive
COc1cccc(NC(=O)NC2(C(F)(F)F)Oc3ccccc3O2)c1	inactive
